A selection: hits, their analogues and other compounds. The true share with any hit is near 2.8%.
POLH inh = qHTS for Inhibitors of Polymerase Eta; hit rate 1.2% among 390,000; recombinant Pol eta, fluorescent DNA replication assay; DNA polymerase eta (Homo sapiens), Q9Y253; AID 588591, 2011; Potency, µM (titrated, usually from 114 µM), for the others: at the highest dose activity change, negative = inhibition, usual class: inhibitors; further: potency means the concentration at half of the fitted maximal effect; on the % scale 0 is the no-effect control and ±100 the full control effect
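Fluorescent replication assay: 50 nM final substrate added after a 15 min room-temperature compound preincubation with 10 nM enzyme. Signal taken at 0 min and again at 10 min.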
POLK inh = qHTS for Inhibitors of Polymerase Kappa; DNA polymerase kappa (Homo sapiens), Q9UBT6; purified Pol kappa, fluorescent DNA synthesis assay, 10 min; Potency, µM (doses to about 107 µM), for inactives: at the top dose activity, negative = inhibition, actives largely listed as inhibitors; hit rate 0.53% among 400,000; AID 588579, 2011; further: potency means the concentration at half of the fitted maximal effect; on the % scale 0 is the no-effect control and ±100 the full control effect
Target sequence (Q9UBT6 whole entry, looked up): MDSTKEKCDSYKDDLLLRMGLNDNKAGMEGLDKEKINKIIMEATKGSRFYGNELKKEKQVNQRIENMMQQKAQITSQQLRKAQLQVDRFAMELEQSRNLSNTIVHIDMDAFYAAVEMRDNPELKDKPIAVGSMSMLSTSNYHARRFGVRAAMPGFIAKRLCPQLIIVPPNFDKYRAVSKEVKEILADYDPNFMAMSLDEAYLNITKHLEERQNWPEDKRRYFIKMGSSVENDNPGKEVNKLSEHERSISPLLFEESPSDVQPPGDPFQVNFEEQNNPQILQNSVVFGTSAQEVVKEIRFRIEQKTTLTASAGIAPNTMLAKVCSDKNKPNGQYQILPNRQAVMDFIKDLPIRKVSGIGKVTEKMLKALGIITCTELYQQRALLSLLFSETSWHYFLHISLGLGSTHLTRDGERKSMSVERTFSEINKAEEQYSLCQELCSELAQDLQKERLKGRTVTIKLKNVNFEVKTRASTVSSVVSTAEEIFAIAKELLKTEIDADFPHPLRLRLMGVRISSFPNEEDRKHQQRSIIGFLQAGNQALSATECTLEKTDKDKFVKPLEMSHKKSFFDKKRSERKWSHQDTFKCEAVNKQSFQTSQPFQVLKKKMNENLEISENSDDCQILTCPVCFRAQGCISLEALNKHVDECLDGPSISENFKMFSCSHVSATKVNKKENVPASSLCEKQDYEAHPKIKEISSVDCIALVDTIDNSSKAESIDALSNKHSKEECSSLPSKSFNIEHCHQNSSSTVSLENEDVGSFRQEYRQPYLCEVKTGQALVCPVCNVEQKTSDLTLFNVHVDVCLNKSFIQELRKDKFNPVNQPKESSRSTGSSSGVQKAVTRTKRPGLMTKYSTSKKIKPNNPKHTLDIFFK
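50 nM final substrate added after 15 min RT preincubation of 10 nM Pol kappa with compound; fluorescence read at 0 and 10 min.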
PI4K2A block = qHTS for small molecular inhibitors of PI4K2A | Phosphatidylinositol 4-kinase type 2-alpha (Homo sapiens), Q9BTU6 | purified PI4K2A, ADP-Glo luminescence, 1 h; active compounds read low | activity change, negative = inhibition, % at 76.9 µM | hit rate 0.13% among 420,000; in the data active means activity change below about -50%; inconclusive means mostly about -30% to -49%;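 further: -100% = wells without enzyme as full effect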
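PI4K2A activity was measured by ADP-Glo luminescence: enzyme (4 ug/mL stock) and phosphatidylinositol (1.2 mM stock) in Tris pH 7.5/MgCl2/EGTA/Triton X-100 buffer were reacted with ATP (300 microM stock) for one hour at ambient temperature.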
PI5P4K alpha inh = qHTS for Inhibitors of phosphatidylinositol 5-phosphate 4-kinase (PI5P4K); Phosphatidylinositol 5-phosphate 4-kinase type-2 alpha (Homo sapiens), P48426; max response, %; PI5P4Kalpha enzyme, ADP-Glo luminescence, 60 min; active compounds read low; hit rate 1.2% among 330,000; active means max response of -50% or lower; inconclusive means between -30% and -50%; inactive means -30% or higher; further: value at the top dose of about 77 µM; on the % scale 0 is the no-effect control and ±100 the full control effect
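Enzyme plus substrate dispensed, test compounds pinned in, then ATP (5 microM final) added. After 60 min at RT, ADP-Glo reagent 1 for 45 min and reagent 2 for 30 min preceded luminescence imaging.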
POLI inh = qHTS for Inhibitors of Polymerase Iota; hit rate 1% among 390,000; Pol iota fluorescent replication assay, 10 min; DNA polymerase iota (Homo sapiens), Q9UNA4; AID 588590, 2011; Potency, µM (series often up to 115 µM), inactives show at the highest dose activity, negative = inhibition, actives largely listed as inhibitors; further: potency means the concentration at half of the fitted maximal effect
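Fluorescent replication assay read twice, at 0 min and 10 min after adding 50 nM (final) substrate. Enzyme (10 nM) and compounds were first incubated 15 min at room temperature; enzyme-free buffer wells were negative controls.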
Pol beta inh = qHTS Assay for Inhibitors of DNA Polymerase Beta; P06746; Pol beta primer extension/strand displacement, fluorescence kinetic; Potency, µM (top dose mostly 114 µM), inactives show at the highest dose activity change, negative = inhibition, hits mostly inhibitors; hit rate 1.3% among 340,000; AID 485314, 2010; further: potency means the concentration at half of the fitted maximal effect; on the % scale 0 is the no-effect control and ±100 the full control effect
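Values derive from four-parameter Hill fits of normalized kinetic data: reads at 0 and 10 min following addition of 50 nM substrate to 10 nM Pol beta preincubated 15 min with compound.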
* marks the source's active call; other numbers are inactive results; ! = not confirmed by another sample; [ ] = remark or other dose. Unless noted, the call rests on the fitted dose curve; in most records, active means well fitted inhibition curve with a large enough effect; inconclusive means small, poorly fitted or top-dose-only effect, or another doubt; inactive means no such curve, though single readings can be large or run the other way.

`O=S(=O)(Nc1nc2ccccc2nc1Nc1ccc2c(c1)OCCO2)c1cccs1` gave POLH inh inconclusive, POLK inh -42.3%, PI4K2A block 2.4, POLI inh inconclusive and Pol beta inh 17.8µM*.
CCOc1ccccc1Nc1nnc(-c2cc3cc(OC)ccc3oc2=O)s1 was read as POLH inh 56.2µM*, POLK inh 4.0%[60.1 µM], PI4K2A block -0.4, POLI inh inconclusive and Pol beta inh inconclusive.
C[C@@H]1O[C@@H](OC[C@@H]2O[C@H](Oc3c(-c4ccc(O)cc4)oc4cc(O)cc(O)c4c3=O)[C@@H](O)[C@H](O)[C@H]2O)[C@H](O)[C@H](O)[C@H]1O was read as POLH inh 3.7%, POLK inh -3.1%, PI4K2A block 0.7, PI5P4K alpha inh -0.2 and POLI inh inconclusive.
Screening O=C(Nc1ccc2oc(-c3ccccc3)nc2c1)c1cc(-n2cnnc2)ccc1Cl returned POLH inh -23.9%, POLK inh -9.3%, PI4K2A block 4.9, PI5P4K alpha inh -4.1, POLI inh 35.5µM* and Pol beta inh inconclusive.
COC(=O)[C@H]1C[C@@]2(N3CCCCC3)c3ccccc3N[C@H]2N1S(=O)(=O)c1ccc([N+](=O)[O-])cc1 was read as PI4K2A block 2.2.
CC(=O)N1CCc2cc(S(=O)(=O)CCC(=O)NCc3ccc4c(c3)OCO4)ccc21 was read as POLH inh inconclusive, POLK inh -10.8%, PI4K2A block 3.2, PI5P4K alpha inh -19.2, POLI inh -12.2% and Pol beta inh 44.7µM*.
Screening COc1ccc(Nc2nc(N)nc(N)c2S(=O)(=O)c2ccccc2)cc1 returned POLH inh -24.8%, POLK inh 2.7%, PI4K2A block -1.9, POLI inh 21.8% and Pol beta inh -24.3%.
For CC1C(=O)N(Cc2cn(Cc3ccco3)nn2)CCS(=O)(=O)N1Cc1ccc(-c2ccncc2)cc1 (stereo not drawn) the results were POLH inh 50.1µM*, PI4K2A block -26.6 and PI5P4K alpha inh -23.5.
`CCc1ccccc1Nc1cc(C(=O)NC2CCC(C)CC2)c2ccccc2n1` (stereo not drawn) gave POLH inh -6.2%, POLK inh -11.4%, PI4K2A block 3.0, POLI inh 32.4% and Pol beta inh 12.3%.
For CCOc1ccc(/C=C/C(=O)Nc2sc3c(c2C(=O)OC)C(C(=O)OC)CC3)cc1 (stereo not drawn) the results were POLH inh 50.1µM*, POLK inh -7.8%, PI4K2A block -4.0, POLI inh inconclusive and Pol beta inh 35.2%.
CC(=O)Nc1ccc(NC(=O)Cc2ccc(S(=O)(=O)N3CCCCC3)s2)cc1 was read as POLH inh 12.6µM*, POLK inh -24.4%, PI4K2A block -5.4, PI5P4K alpha inh inconclusive, POLI inh inconclusive and Pol beta inh inconclusive.
For COc1cc(CCC(O)CC(=O)CCc2ccccc2)ccc1O (stereo not drawn) the results were POLH inh -11.9%, POLK inh -22.5%, PI4K2A block -0.5, PI5P4K alpha inh -11.0, POLI inh 79.4µM* and Pol beta inh 25.1µM*.
Cc1c(-c2nsc(NC(=O)c3cccs3)n2)nnn1-c1ccc(F)cc1 was read as POLH inh -9.0%, POLK inh 4.0%, PI4K2A block -7.4, POLI inh -12.9% and Pol beta inh 6.5%.
For CCCCCN=Cc1c(C)[nH]n(-c2nc3ccccc3s2)c1=O the results were POLH inh -19.4%, POLK inh -4.9%, PI4K2A block inconclusive, POLI inh -1.9% and Pol beta inh 32.6%.
For CC(NC(=O)COC(=O)c1cc([N+](=O)[O-])ccc1N1CCOCC1)c1ccc(F)cc1 (stereo not drawn) the results were POLH inh 56.2µM*, POLK inh inconclusive, PI4K2A block -0.2, PI5P4K alpha inh inconclusive and POLI inh inconclusive.
Screening CSc1nc(O)c(C(c2ccccc2)c2c(O)nc(SC)[nH]c2=O)c(=O)[nH]1 returned POLH inh -12.6%, POLK inh 3.7%, PI4K2A block -3.2, PI5P4K alpha inh -52.9*, POLI inh 4.4% and Pol beta inh 5.0%.
CCOc1ccc(CCNC(=O)c2ccc(CS(=O)(=O)c3ccccc3C)o2)cc1OCC was read as POLH inh -14.8%, POLK inh -9.5%, PI4K2A block 2.5, POLI inh 8.3% and Pol beta inh 23.1%.
Screening N#C/C(=C(/O)COC(=O)CCc1ccc(S(=O)(=O)N2CCOCC2)cc1)c1nc2ccccc2[nH]1 returned POLH inh 14.1µM*, POLK inh -23.1%, PI4K2A block -14.9, PI5P4K alpha inh -51.6*, POLI inh -11.8% and Pol beta inh 35.5µM*.
CCOc1ccc2nc(SCC(=O)c3ccc(O)cc3O)sc2c1 was read as POLH inh inconclusive, POLK inh inconclusive, PI4K2A block -2.5, PI5P4K alpha inh 1.1, POLI inh inconclusive and Pol beta inh 35.5µM*.
For Cc1csc(SCC(=O)Nc2sc3c(c2C#N)CCC3)n1 the results were POLH inh inconclusive, POLK inh -28.7%, PI4K2A block -16.8, PI5P4K alpha inh inconclusive, POLI inh inconclusive and Pol beta inh 20µM*.
For Cc1ccc(NC(=O)COC(=O)c2ccccc2OCC(=O)Nc2ccc(Br)cc2)c(Br)c1 the results were POLK inh 12.2% and POLI inh 12.4%.
For O=C(CCS(=O)(=O)c1cc2c(cc1Cl)NC(=O)CO2)NCCc1ccc(Cl)cc1 the results were POLH inh -16.1%, POLK inh -0.9%, PI4K2A block 17.6, POLI inh 40.9% and Pol beta inh 0.5%.
For COc1cc(NC(=O)c2cc(C)on2)c(OC)cc1Cl the results were PI4K2A block -1.9.
`COc1ccc(/C=C/c2nccc3ccccc23)cc1OC` gave POLK inh -0.2% and POLI inh 16.9%.
Screening COc1ccccc1/C=C1/SC(=S)N(CCC(=O)Nc2cccnc2)C1=O returned POLH inh -15.8%, POLK inh 6.6%, PI4K2A block -1.1, PI5P4K alpha inh 1.1, POLI inh 17.9% and Pol beta inh 12.7%.
`CNC(=O)c1ccsc1NC(=O)c1sc2ccccc2c1Cl` gave POLH inh inconclusive, POLK inh inconclusive, PI4K2A block 4.5, PI5P4K alpha inh -0.6, POLI inh inconclusive and Pol beta inh 14.1µM*.
`CCOC(=O)C1Nc2ccc(C(=O)O)cc2C2C=CCC12` (stereo not drawn) gave POLH inh 2.82µM*, POLK inh 10µM*, PI4K2A block -22.1, PI5P4K alpha inh -68.9*, POLI inh inconclusive and Pol beta inh 15.8µM*.
`CCNc1nc(Cl)nc(-c2cn(-c3ccccc3)c3ccccc23)n1` gave POLH inh 2.8%, POLK inh -7.9%, PI4K2A block 6.4, PI5P4K alpha inh -8.3, POLI inh -18.0% and Pol beta inh 79.4µM*.
For CC(Sc1nnc(-c2ccccc2)n1C)C(=O)NCc1ccco1 (stereo not drawn) the results were POLK inh -7.4% and POLI inh -12.9%.
